Data published in PubChem BioAssay.
The list shows a part of the results. Calls of active or inactive are those of the source.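 The calls were made as follows, unless noted: active = inhibition above 50%; inactive = the rest.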

Assays:
[1] = target: Regulator of G-protein signaling 16 (Homo sapiens) (UniProt O15492); assay: modulators of RGS–Galpha-o binding, primary screen, biochemical, multiplexed beads, flow cytometry, RGS4/7/8/16/19 (AID 1504; call rule not given here;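 also: fluorescently labeled Galpha-o bound to GDP with aluminium fluoride binding biotinylated RGS beads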); details: multiplexed bead flow cytometry, measured here: RGS16 interaction, at 10 µM
[2] = target: Regulator of G-protein signaling 19 (Homo sapiens) (UniProt P49795); assay: as above; details: multiplexed bead flow cytometry, measured here: RGS19 interaction, at 10 µM
[3] = target: Regulator of G-protein signaling 4 (Homo sapiens) + Guanine nucleotide-binding protein G(o) subunit alpha (Homo sapiens) (UniProt P49798+P09471); assay: as above; details: multiplexed bead flow cytometry, at 10 µM
[4] = target: Regulator of G-protein signaling 7 (Homo sapiens) (UniProt P49802); assay: as above; details: multiplexed bead flow cytometry, measured here: RGS7 interaction, at 10 µM
[5] = target: Regulator of G-protein signaling 8 (Homo sapiens) (UniProt P57771); assay: as above; details: multiplexed bead flow cytometry, measured here: RGS8 interaction, at 10 µM
[6] = disruption of biotin probe capture by avidin, counter-screen for RGS protein interaction modulators, biochemical, flow cytometry, bead-based (AID 1783); details: streptavidin beads, fluorescein-biotin binding; at 10 µM, stronger effect = higher value;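 also: median green fluorescence of gated singlet beads compared with DMSO control wells; 0% = DMSO wells and 100% = complete loss of bead fluorescence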
[7] = target: Guanine nucleotide-binding protein G(o) subunit alpha (Homo sapiens) (UniProt P09471); assay: RGS8-Galphao binding modulators, confirmation, biochemical, multiplexed bead flow cytometry, single concentration (AID 1836; in the data active = binding response below about 72% or above about 130%; inactive = in between;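 also: Galphao activated as GDP AlF4 complex before binding bead RGS8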); details: bead-based flow cytometry RGS8-Galphao binding, fluorescence; at 10 µM; actives lie on both sides
[8] = target: Guanine nucleotide-binding protein G(o) subunit alpha (Homo sapiens) (UniProt P09471); assay: RGS7-Galphao binding modulators, confirmation, biochemical, multiplexed bead flow cytometry, single concentration (AID 1837; in the data active = response below about 75% or above about 130%; inactive = in between;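 also: fluorescent Galphao activated with GDP and aluminum fluoride binding bead-coupled RGS7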); details: bead-based flow cytometry RGS7-Galphao binding; at 10 µM; actives lie on both sides
[9] = target: Regulator of G-protein signaling 16 (Homo sapiens) + Guanine nucleotide-binding protein G(o) subunit alpha (Homo sapiens) (UniProt O15492+P09471); assay: modulators of RGS16-Galphao protein binding, confirmation, biochemical, single concentration, multiplexed bead flow cytometry (AID 1838; in the data active = response below about 74% or above about 130%; inactive = in between;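 also: Galphao activated as the GDP aluminium fluoride complex binding bead-coupled RGS16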); details: bead-based flow cytometry, at 10 µM, actives lie on both sides
[10] = target: Guanine nucleotide-binding protein G(o) subunit alpha (Homo sapiens) (UniProt P09471); assay: modulators of RGS4-Galphao protein binding, confirmation, biochemical, single concentration, multiplexed bead flow cytometry (AID 1840; in the data active = binding response below about 74% or above about 130%; inactive = in between); details: at 10 µM, actives lie on both sides
[11] = target: Guanine nucleotide-binding protein G(o) subunit alpha (Homo sapiens) + Regulator of G-protein signaling 19 (Homo sapiens) (UniProt P09471+P49795); assay: regulators of RGS19-Galphao binding, confirmation, biochemical, single point, multiplexed bead flow cytometry (AID 1841; in the data active = response below about 50% or above about 160%; inactive = in between;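 also: 100% = no compound control and 0% = blank background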); details: bead-based flow cytometry RGS19-Galphao binding; at 10 µM; actives lie on both sides
[12] = LAP4-GFP expression modulators in yeast, confirmation, cell-based, second cherry pick, flow cytometry (AID 2621;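 active = GFP signal as percent of the solvent control above about 150%, meaning raised reporter expression, limit read from the data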;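 also: ratio of well median GFP fluorescence to plate DMSO mean so 100% = DMSO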); details: S. cerevisiae LAP4-GFP strain, 3 h, at 10 µM, stronger effect = higher value
[13] = modulators of MEP2-GFP levels in yeast, confirmation, S. cerevisiae, flow cytometry GFP, second cherry picks (AID 2622;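 active = GFP signal above 150% of the solvent control wells, that is a rise of more than half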;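 also: median channel GFP fluorescence of all gated yeast cells per well; ratio of median GFP to plate DMSO average so 100% = DMSO level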); details: S. cerevisiae MEP2-GFP strain, 3 h, at 10 µM, stronger effect = higher value
[14] = RPL19A-GFP modulators in TOR pathway yeast, confirmation, cell-based, S. cerevisiae, flow cytometry, second cherry pick (AID 2623;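 active = under 65% GFP response relative to DMSO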;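 also: median GFP channel fluorescence per well over the all cells gate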); details: S. cerevisiae RPL19A-GFP strain, 3 h, at 10 µM, stronger effect = lower value, 100% means same as DMSO wells
[15] = modulators of CIT2-GFP expression in yeast, confirmation, flow cytometry, second cherry pick, single plex (AID 2624;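 active = GFP response vs DMSO above about 150%, limit read from the data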;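 also: median green fluorescence per well over all gated yeast cells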); details: S. cerevisiae CIT2-GFP strain, 3 h, at 10 µM, stronger effect = higher value, DMSO control wells read 100%
[16] = AGP1-GFP expression modulators, hit retest, confirmation, cell-based, flow cytometry, S. cerevisiae, cherry pick set 2 (AID 2643;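 active = over 150 percent of DMSO response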;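 also: median GFP channel fluorescence over all cells without mother daughter split; sample median GFP divided by mean DMSO control so 100% equals DMSO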); details: S. cerevisiae AGP1-GFP strain, 3 h, at 10 µM, stronger effect = higher value

Chain of Guanine nucleotide-binding protein G(o) subunit alpha (Homo sapiens) (P09471 whole entry, looked up): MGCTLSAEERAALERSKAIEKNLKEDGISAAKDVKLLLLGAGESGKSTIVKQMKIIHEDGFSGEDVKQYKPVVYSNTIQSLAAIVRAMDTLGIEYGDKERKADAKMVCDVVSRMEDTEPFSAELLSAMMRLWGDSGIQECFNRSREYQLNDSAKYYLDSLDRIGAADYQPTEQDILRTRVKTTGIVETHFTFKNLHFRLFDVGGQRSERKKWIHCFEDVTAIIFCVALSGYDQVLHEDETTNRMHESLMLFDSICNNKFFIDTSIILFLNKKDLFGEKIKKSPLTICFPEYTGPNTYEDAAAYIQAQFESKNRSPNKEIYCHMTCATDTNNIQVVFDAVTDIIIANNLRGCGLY
Chain of Regulator of G-protein signaling 4 (Homo sapiens) + Guanine nucleotide-binding protein G(o) subunit alpha (Homo sapiens) (P09471 whole entry, looked up): as above
Chain of Regulator of G-protein signaling 4 (Homo sapiens) + Guanine nucleotide-binding protein G(o) subunit alpha (Homo sapiens) (P49798 whole entry, looked up): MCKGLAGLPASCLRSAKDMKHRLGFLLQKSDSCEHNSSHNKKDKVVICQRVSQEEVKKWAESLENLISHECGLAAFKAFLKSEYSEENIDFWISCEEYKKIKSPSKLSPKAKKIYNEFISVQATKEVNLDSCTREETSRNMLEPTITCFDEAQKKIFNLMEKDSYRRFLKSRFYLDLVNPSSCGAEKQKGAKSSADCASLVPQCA
Chain of Guanine nucleotide-binding protein G(o) subunit alpha (Homo sapiens) + Regulator of G-protein signaling 19 (Homo sapiens) (P09471 whole entry, looked up): as the sequence (P09471 whole entry, looked up) above
Chain of Guanine nucleotide-binding protein G(o) subunit alpha (Homo sapiens) + Regulator of G-protein signaling 19 (Homo sapiens) (P49795 whole entry, looked up): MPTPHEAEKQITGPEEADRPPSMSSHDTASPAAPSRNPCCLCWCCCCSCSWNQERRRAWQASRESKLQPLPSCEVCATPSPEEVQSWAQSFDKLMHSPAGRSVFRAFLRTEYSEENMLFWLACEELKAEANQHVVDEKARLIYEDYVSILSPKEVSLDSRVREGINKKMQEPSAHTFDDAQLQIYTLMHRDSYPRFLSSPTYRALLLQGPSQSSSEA
Chain of Regulator of G-protein signaling 16 (Homo sapiens) + Guanine nucleotide-binding protein G(o) subunit alpha (Homo sapiens) (O15492 whole entry, looked up): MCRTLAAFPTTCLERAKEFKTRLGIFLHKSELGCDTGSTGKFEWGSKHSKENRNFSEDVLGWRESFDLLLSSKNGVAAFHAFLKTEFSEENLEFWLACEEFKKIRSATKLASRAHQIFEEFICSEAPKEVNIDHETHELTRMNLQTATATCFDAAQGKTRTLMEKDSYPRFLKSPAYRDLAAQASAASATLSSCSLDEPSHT
Chain of Regulator of G-protein signaling 16 (Homo sapiens) + Guanine nucleotide-binding protein G(o) subunit alpha (Homo sapiens) (P09471 whole entry, looked up): as the sequence (P09471 whole entry, looked up) above

SMILES: CC(=O)c1ccc(NC(=S)NC(=O)CC(C)C)cc1
- RGS16–Galpha-o binding response [1]: 21.8%
- RGS19–Galpha-o binding response [2]: 162%
- RGS4–Galpha-o binding response [3]: 91.6% (active)
- RGS7–Galpha-o binding response [4]: 91.6%
- RGS8–Galpha-o binding response [5]: 81.4%
- inhibition [6]: 3.2% (inactive)
- binding response (% of control) [7]: 99.1% (inactive)
- response (percent of control binding) [8]: 86.2% (inactive)
- response (% of control binding) [9]: 93.9% (inactive)
- binding response (% of control) [10]: 93.6% (inactive)
- response (percent of control binding) [11]: 87.5% (inactive)

SMILES: C/C(=N\NS(=O)(=O)c1ccc(Br)cc1)c1cccs1
- RGS16–Galpha-o binding response [1]: -881%
- RGS19–Galpha-o binding response [2]: 99.9%
- RGS4–Galpha-o binding response [3]: 120% (active)
- RGS7–Galpha-o binding response [4]: 106%
- RGS8–Galpha-o binding response [5]: 95.4%
- inhibition [6]: 1.5% (inactive)
- binding response (% of control) [7]: 102% (inactive)
- response (percent of control binding) [8]: 103% (inactive)
- response (% of control binding) [9]: 103% (inactive)
- binding response (% of control) [10]: 104% (inactive)
- response (percent of control binding) [11]: 99.1% (inactive)

SMILES: FC(F)Oc1ccccc1C1CC(c2ccc(Br)s2)Nc2ncnn21 (centres undefined)
- RGS16–Galpha-o binding response [1]: 215%
- RGS19–Galpha-o binding response [2]: -1720%
- RGS7–Galpha-o binding response [4]: 163%
- RGS8–Galpha-o binding response [5]: 111%
- inhibition [6]: 2.6% (inactive)
- binding response (% of control) [7]: 99.3% (inactive)
- response (percent of control binding) [8]: 98% (inactive)
- response (% of control binding) [9]: 97.2% (inactive)
- binding response (% of control) [10]: 95.9% (inactive)
- response (percent of control binding) [11]: 96% (inactive)

SMILES: C/C(=C/C(=O)N1CCN(C)CC1)C(=O)O
- RGS16–Galpha-o binding response [1]: 234%
- RGS19–Galpha-o binding response [2]: -6.25%
- RGS4–Galpha-o binding response [3]: 109% (active)
- RGS7–Galpha-o binding response [4]: 105%
- RGS8–Galpha-o binding response [5]: 125%
- inhibition [6]: 0.5% (inactive)
- binding response (% of control) [7]: 104% (inactive)
- response (percent of control binding) [8]: 98.7% (inactive)
- response (% of control binding) [9]: 105% (inactive)
- binding response (% of control) [10]: 102% (inactive)
- response (percent of control binding) [11]: 102% (inactive)

SMILES: O=C(CN1CCOCC1)Nc1ccccc1
- RGS16–Galpha-o binding response [1]: 297%
- RGS19–Galpha-o binding response [2]: 103%
- RGS4–Galpha-o binding response [3]: 115% (active)
- RGS7–Galpha-o binding response [4]: 112%
- RGS8–Galpha-o binding response [5]: 145%
- inhibition [6]: 2.3% (inactive)
- binding response (% of control) [7]: 97.1% (inactive)
- response (percent of control binding) [8]: 92.3% (inactive)
- response (% of control binding) [9]: 94.4% (inactive)
- binding response (% of control) [10]: 97.7% (inactive)
- response (percent of control binding) [11]: 97.1% (inactive)

SMILES: NC(=O)CSc1c[nH]c2ccccc12
- RGS16–Galpha-o binding response [1]: 19.6%
- RGS19–Galpha-o binding response [2]: -48.5%
- RGS7–Galpha-o binding response [4]: 25.2%
- RGS8–Galpha-o binding response [5]: 27.5%
- inhibition [6]: -1.7% (inactive)
- binding response (% of control) [7]: 104% (inactive)
- response (percent of control binding) [8]: 102% (inactive)
- response (% of control binding) [9]: 110% (inactive)
- binding response (% of control) [10]: 106% (inactive)
- response (percent of control binding) [11]: 103% (inactive)

SMILES: COc1ccc(-c2nn(-c3ccccc3)cc2C(=O)Nc2nccs2)cc1OC
- RGS16–Galpha-o binding response [1]: 24.6%
- RGS19–Galpha-o binding response [2]: 172%
- RGS4–Galpha-o binding response [3]: 90.3% (active)
- RGS7–Galpha-o binding response [4]: 102%
- RGS8–Galpha-o binding response [5]: 75%
- inhibition [6]: -2.4% (inactive)
- binding response (% of control) [7]: 102% (inactive)
- response (percent of control binding) [8]: 99.8% (inactive)
- response (% of control binding) [9]: 103% (inactive)
- binding response (% of control) [10]: 101% (inactive)
- response (percent of control binding) [11]: 112% (inactive)

SMILES: Cc1cc2nc(C)n(CCCNC(=O)Nc3ccccc3)c2cc1C
- RGS16–Galpha-o binding response [1]: 283%
- RGS19–Galpha-o binding response [2]: 94.8%
- RGS7–Galpha-o binding response [4]: 180%
- RGS8–Galpha-o binding response [5]: 170%
- inhibition [6]: -0.5% (inactive)
- binding response (% of control) [7]: 102% (inactive)
- response (percent of control binding) [8]: 104% (inactive)
- response (% of control binding) [9]: 103% (inactive)
- binding response (% of control) [10]: 104% (inactive)
- response (percent of control binding) [11]: 97.2% (inactive)

SMILES: COc1ccccc1-n1c(-c2cc(-c3ccco3)[nH]n2)n[nH]c1=S
- RGS16–Galpha-o binding response [1]: -1.14%
- RGS19–Galpha-o binding response [2]: 531%
- RGS7–Galpha-o binding response [4]: -527%
- RGS8–Galpha-o binding response [5]: 6.3%
- inhibition [6]: 0.5% (inactive)
- binding response (% of control) [7]: 83.6% (inactive)
- response (percent of control binding) [8]: 99.5% (inactive)
- response (% of control binding) [9]: 82.6% (inactive)
- binding response (% of control) [10]: 98.3% (inactive)
- response (percent of control binding) [11]: 68.6% (inactive)

SMILES: CCCn1nnnc1NC(=O)COc1ccc(Cl)cc1C
- RGS16–Galpha-o binding response [1]: 2.27%
- RGS19–Galpha-o binding response [2]: -359%
- RGS7–Galpha-o binding response [4]: 17.1%
- RGS8–Galpha-o binding response [5]: 11.9%

SMILES: CCN(CC)CCOc1ccc2c(c1)C(=NNC(=O)c1ccccn1)c1cc(OCCN(CC)CC)ccc1-2
- RGS16–Galpha-o binding response [1]: 203%
- RGS19–Galpha-o binding response [2]: 146%
- RGS7–Galpha-o binding response [4]: 216%
- RGS8–Galpha-o binding response [5]: 154%

SMILES: CCCC(=O)n1nc(-c2ccccc2)nc1N
- RGS16–Galpha-o binding response [1]: 14.9%
- RGS19–Galpha-o binding response [2]: -92.7%
- RGS7–Galpha-o binding response [4]: 23.4%
- RGS8–Galpha-o binding response [5]: 20.9%

SMILES: O=C(Nc1cccc(F)c1)c1coc(=O)c(Br)c1
- RGS16–Galpha-o binding response [1]: 100%
- RGS19–Galpha-o binding response [2]: 108%
- RGS4–Galpha-o binding response [3]: 83.8% (active)
- RGS7–Galpha-o binding response [4]: 45.3%
- RGS8–Galpha-o binding response [5]: 80.8%
- inhibition [6]: -1.3% (inactive)
- binding response (% of control) [7]: 110% (inactive)
- response (percent of control binding) [8]: 105% (inactive)
- response (% of control binding) [9]: 109% (inactive)
- binding response (% of control) [10]: 103% (inactive)
- response (percent of control binding) [11]: 118% (inactive)

SMILES: CCC(=O)N1CCC(C(N)=O)(N2CCCCC2)CC1
- RGS16–Galpha-o binding response [1]: 417%
- RGS19–Galpha-o binding response [2]: 90.3%
- RGS4–Galpha-o binding response [3]: 133% (active)
- RGS7–Galpha-o binding response [4]: 161%
- RGS8–Galpha-o binding response [5]: 163%
- inhibition [6]: 2% (inactive)
- binding response (% of control) [7]: 93.5% (inactive)
- response (percent of control binding) [8]: 90.7% (inactive)
- response (% of control binding) [9]: 94.8% (inactive)
- binding response (% of control) [10]: 94.8% (inactive)
- response (percent of control binding) [11]: 88.3% (inactive)
- GFP response vs DMSO [12]: 99% (inactive)
- GFP response vs DMSO [13]: 102% (inactive)
- GFP response vs DMSO [14]: 99.8% (inactive)
- GFP response vs DMSO [15]: 104% (inactive)
- percent response vs DMSO [16]: 99.4% (inactive)
